# Results reported in PubChem BioAssay AID2320 (National Center for Advancing Translational Sciences (NCATS), 2010).
# Records with an inconclusive call do not appear. Values without a mark were called inactive. Active and inactive are the calls of the source. Calls come from the whole dose curve.
# Test: A qHTS for Small Molecule Inhibitors of Shiga Toxin (Confirmatory); note: nearly all actives have a fitted effect of over 75% in size; for activity, positive = inhibition of toxin: 0% is about no effect
# Conditions: Cell-based Shiga toxin protection reporter assay; series mostly up to 38.3 µM; activity, positive = inhibition of toxin: at the top concentration
# Potency is the fitted concentration of half-maximal effect.
SMILES,"activity, positive = inhibition of toxin",Potency
O=c1cc(-c2cccc(F)c2)[nH]c2ccc(Cl)cc12,-10.8%,–
Cc1cc(OCC(=O)NCc2ccccn2)cc(C)c1Br,-1.75%,–
CCCn1nnc(NC(=O)COc2ccc(C3CCCCC3)cc2)n1,–,0.0252 µM (active)
C=CCn1c(=S)[nH]c2cc(-c3ccccc3)sc2c1=O,–,0.0113 µM (active)
Cc1ccc(C)n1-c1ccc(NC(=O)c2ccccc2)cc1,–,15.9 µM (active)
COc1ccc(OCc2cccc(C(=O)O)c2)cc1,–,0.0356 µM (active)
Cc1ccc(NC(=O)c2cc(S(=O)(=O)N3CCCCC3)ccc2N2CCOCC2)cc1F,–,0.04 µM (active)
O=C(Cc1c(F)cccc1Cl)c1ccc(O)cc1O,45.2%,–
COc1ccc(C(=O)Nc2ccccc2C(=O)NCc2ccco2)cc1,–,5.65 µM (active)
CCCn1c(C)cc(/C=C(\C#N)C(=O)OCC(=O)Nc2ccc(OC)c(Cl)c2)c1C,–,8.95 µM (active)
COc1ccc2nc(SCC(=O)Nc3ccc4c(c3)CCC4)[nH]c2c1,41.5%,–
CCN1CCN(Cc2nnc(-c3ccc(C)cc3)o2)CC1,-16.1%,–
COc1ccc(NC(=O)c2c(Cl)n(C)c3ccccc23)cc1,–,11.3 µM (active)
COc1ccc(N2CCN(Cc3csc(C)c3-c3ccc(C)cc3)CC2)cc1,-28.3%,–
COCCCNC(=O)c1cn(C)c(=O)c2c1c1ccccc1n2C,-30.2%,–
Cc1cc(C)c2c(n1)SCC(=O)N2CC(=O)Nc1ccc(C)c(C)c1,–,0.449 µM (active)
COc1ccccc1CNC(=O)c1csc2c1CCCC2,–,10 µM (active)
Cc1cnc(NC(=O)c2c(Cl)cnn2C)s1,24.6%,–
CCN(CC)CC(=O)Nc1ccc(-c2nc3cc(NC(=O)CN(CC)CC)ccc3o2)cc1,46.8%,–
COc1cccc(C(=O)NNC(=O)C2CC(C)=C(C)CC2C(=O)O)c1 (stereo not given),-47.7%,–
